Assay results: PubChem BioAssay

Tests used:
[1] = tested on: Human papillomavirus type 1a protein E7 (residues 44-93); assay: small molecules binding HPV E7 44-93 – biochemical, small-molecule microarray, residues 44-93, 635 nm fluorescence, primary screen (AID 1108); conditions: fluorescence 635 nm, higher = more signal;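 also: E7 fragment applied at 1 µg/mL in TBST for 1 h at 4 C; score combines spot fluorescence with its signal to noise ratio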
[2] = hepatitis C replication reporter changes, two-sided – Huh7 cells, luciferase reporter, HCV replication inhibitor project, primary screen (AID 1109); conditions: Huh7 HCV replicon luciferase reporter, 48 h; higher = more signal;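 also: huh7 hepatoma cells harbouring a luciferase neomycin HCV replicon reporter; luciferase luminescence as measure of HCV replicon replication; test concentration not given here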
[3] = target: Left-right determination factor 2 (Homo sapiens) (UniProt O00292); assay: small molecules binding LEFTY2 protein – biochemical, small-molecule microarray, 635 nm fluorescence scan, primary screen (AID 1110); conditions: higher = more signal
Sequence of Left-right determination factor 2 (Homo sapiens) (O00292 whole entry, looked up): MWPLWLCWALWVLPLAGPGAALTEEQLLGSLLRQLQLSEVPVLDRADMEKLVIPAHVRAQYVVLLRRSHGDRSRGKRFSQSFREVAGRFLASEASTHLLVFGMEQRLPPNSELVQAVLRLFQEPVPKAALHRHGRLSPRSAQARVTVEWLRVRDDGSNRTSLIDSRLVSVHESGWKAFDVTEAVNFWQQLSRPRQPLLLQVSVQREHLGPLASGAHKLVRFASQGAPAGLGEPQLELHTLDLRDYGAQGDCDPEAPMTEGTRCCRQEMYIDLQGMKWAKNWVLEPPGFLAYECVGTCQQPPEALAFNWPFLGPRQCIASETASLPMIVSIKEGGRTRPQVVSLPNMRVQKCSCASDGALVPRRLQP

[4] = target: Calmodulin-1 (Homo sapiens) (UniProt P0DP23); assay: small molecules binding calmodulin-1 with EGTA – biochemical, small-molecule microarray, Cy5-labelled CALM1, profiling panel (AID 1111); conditions: Cy5-CALM1 binding fluorescence, higher = more signal;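 also: labelled calmodulin applied in Tris saline Tween buffer holding calcium plus EGTA and DTT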
[5] = target: Calmodulin-1 (Homo sapiens) (UniProt P0DP23); assay: small molecules binding Ca-loaded calmodulin-1 – biochemical, small-molecule microarray, Cy5-labelled CALM1, plus calcium, artefact control for SMM control-protein annotation, profiling panel (AID 1112); conditions: Cy5-CALM1 binding fluorescence, higher = more signal;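 also: score merges spot fluorescence with signal to noise from triplicate slides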
[6] = probe aWnt5a binding to arrayed compounds – biochemical, biotinylated probe, 635/667 nm fluorescence, primary screen (AID 1113); conditions: small-molecule microarray, higher = more signal;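 also: score merges 667 nm fluorescence intensity with signal-to-noise per printed feature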
[7] = probe aShh binding to arrayed compounds – biochemical, biotinylated probe, 635/667 nm fluorescence, primary screen (AID 1114); conditions: small-molecule microarray, higher = more signal;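 also: probe is biotin-labelled aShh protein from a stem cell growth factor screen; measures binding of labelled protein to compounds printed on the slide; score merges feature fluorescence at 667 nm with signal-to-noise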
[8] = probe aNog binding to arrayed compounds – biochemical, biotinylated probe, 635/667 nm fluorescence, primary screen (AID 1115); conditions: small-molecule microarray, higher = more signal;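 also: probe is biotinylated aNog protein used at 0.15 µg/mL for 1 h at 4 C; z-score combines 667 nm fluorescence of each spot with its signal to noise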
[9] = target: Torsin-1A-interacting protein 1 (Homo sapiens) (UniProt Q5JTV8); assay: compound microarray binding of lysate hLAP1 – cell lysate, small-molecule microarray, COS7 lysate, 635/667 nm fluorescence, primary screen (AID 1116); conditions: 635 nm fluorescence, higher = more signal
Sequence of Torsin-1A-interacting protein 1 (Homo sapiens) (Q5JTV8 whole entry, looked up): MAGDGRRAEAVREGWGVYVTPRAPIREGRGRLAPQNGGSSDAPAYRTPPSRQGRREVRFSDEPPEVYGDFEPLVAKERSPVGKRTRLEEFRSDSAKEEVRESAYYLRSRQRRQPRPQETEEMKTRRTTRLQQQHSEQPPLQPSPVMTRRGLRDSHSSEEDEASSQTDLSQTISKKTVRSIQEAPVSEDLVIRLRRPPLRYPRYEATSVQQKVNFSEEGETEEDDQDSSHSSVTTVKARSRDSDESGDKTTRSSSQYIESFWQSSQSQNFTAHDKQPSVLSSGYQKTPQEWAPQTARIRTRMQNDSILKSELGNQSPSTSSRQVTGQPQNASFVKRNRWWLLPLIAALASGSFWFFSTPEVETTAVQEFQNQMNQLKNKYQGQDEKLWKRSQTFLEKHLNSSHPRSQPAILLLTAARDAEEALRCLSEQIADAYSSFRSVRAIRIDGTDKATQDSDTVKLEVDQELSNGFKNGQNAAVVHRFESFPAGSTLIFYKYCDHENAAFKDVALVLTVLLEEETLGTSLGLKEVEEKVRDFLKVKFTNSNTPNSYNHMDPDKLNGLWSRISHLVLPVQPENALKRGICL

[10] = target: Alpha-bungarotoxin (Bungarus multicinctus) (UniProt P60615); assay: compounds binding labelled alpha-BTX control protein – biochemical, small-molecule microarray, Alexa647 label, 635/667 nm fluorescence, artefact control for SMM control protein annotation, profiling panel (AID 1117); conditions: alpha-BTX-A647 binding fluorescence, higher = more signal
Sequence of Alpha-bungarotoxin (Bungarus multicinctus) (P60615 whole entry, looked up): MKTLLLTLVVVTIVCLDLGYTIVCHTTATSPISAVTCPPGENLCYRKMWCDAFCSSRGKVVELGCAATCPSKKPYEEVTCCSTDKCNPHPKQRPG

Structure (SMILES)	composite z-score [1]	z-score [2]	composite z-score [3]	composite z-score [4]	composite z-score [5]	composite z-score [6]	composite z-score [7]	composite z-score [8]	composite z-score [9]	composite z-score [10]
O=C1O[C@@H](c2ccccc2)[C@@H](c2ccccc2)N2[C@@H](c3ccc(O)cc3)[C@]3(C(=O)Nc4ccc(C#CC5=CCCCC5)cc43)[C@@H](C(=O)Nc3nc4ccccc4s3)[C@H]12	1.4	-0.99	1.25	1.48	-0.18	0.428	0.368	2.02	0.825	1.87
C=C(CCCC)/C(=C/C[C@H](OC(=O)c1ccncc1)c1ccc(CO)o1)c1cc(C(=O)OC)ccc1OC	-0.0541	-1.93	0.982	0.786	-0.324	-0.196	0.256	0.95	0.539	1.28
CO[C@H]1O[C@H](CO)[C@@H](OC(=O)c2ccc(Br)cc2)[C@@H]2OC(=O)[C@H](Cc3cccc(Br)c3)C/C=C/C[C@@H](Cc3cccc(Br)c3)C(=O)O[C@@H]12	0.549	-2.15	0.985	0.622	0.0872	-0.113	0.317	-0.172	0.323	0.867
CC(C)c1ccc(NN2C(C(O)c3ccccn3)C=CC3C(=O)N(c4ccccc4)C(=O)C32)cc1 (stereo not given)	1.51	-0.112	0.581	1.11	0.214	0.145	0.04	1.7	1.34	0.964
NC(=O)NCC#Cc1ccc2c(c1)[C@]1(C(=O)N2)[C@H](c2ccc(O)cc2)N2[C@H](c3ccccc3)[C@H](c3ccccc3)OC(=O)[C@H]2[C@@H]1C(N)=O	-0.366	0.114	-0.749	-0.571	0.261	-0.185	0.0469	0.218	-0.757	0.387
OCc1ccc(-c2cc[n+](Cc3cccc(OC(F)(F)F)c3)cc2)cc1	1.19	0.717	1.36	-0.245	-0.196	-0.0006	-0.0146	0.425	1.08	1.9
COC(=O)[C@]1(Cc2ccccc2N=[N+]=[N-])N=C(c2ccc(OCCCO)cc2)O[C@@H]1c1ccccc1	-0.296	-3.3	-0.96	0.279	0.41	0.0831	-0.111	0.534	0.738	0.41
O=C1C2C=CC(C(O)c3ccccn3)N(Nc3ccccc3)C2C(=O)N1c1ccccc1 (stereo not given)	0.132	0.819	-0.136	0.167	-0.0451	-0.0758	-0.291	0.0373	0.529	0.31
O=C1c2ccccc2[C@](Cc2ccccc2I)(C(=O)NCC(F)(F)F)[C@H](c2ccc(CO)cc2)N1Cc1ccccc1	1.42	-0.673	-0.38	1.4	0.464	-0.155	0.0048	0.0139	0.419	0.928
C=CCNC(=O)[C@H]1[C@@H]2C(=O)O[C@@H](c3ccccc3)[C@@H](c3ccccc3)N2[C@@H](c2ccc(OCCO)cc2)[C@]12C(=O)N(C(=O)OCCOC)c1ccc(C#CC3=CCCCC3)cc12	-0.192	-1.94	0.652	1.28	0.171	0.0243	0.0141	-0.038	2.23	2.5
O=C1O[C@H](c2ccccc2)[C@H](c2ccccc2)N2[C@H]1[C@@H](C(=O)N1CCCCCCC1)[C@]1(C(=O)Nc3ccccc31)[C@H]2c1ccc(O)cc1	1.52	-1.09	1.86	3.09	1.64	1.63	3.71	3.66	5.68	3.36
COc1ccc([Si](C)(C)[C@@H]2[C@@H](CCO)O[C@]3(C(=O)N(Cc4ccc(N5C(=O)c6ccccc6Oc6ccccc65)cc4)c4ccccc43)[C@H]2C)cc1	-0.0261	-4.95	-1.16	0.322	0.751	-0.0643	-0.138	-0.358	-1.06	0.0794
N#Cc1ccc(NN2C(C(O)c3ccccc3)C=CC3C(=O)N(c4ccccc4)C(=O)C32)cc1 (stereo not given)	0.117	0.335	-0.135	-0.0722	-0.162	0.0797	-0.102	0.642	-0.113	0.153
CCOC(=O)C[C@H]1[C@H](OC(=O)Cc2ccc3c(c2)OCO3)[C@@H](NC(=O)c2ccccc2)c2cc(OCCCO)ccc2N1C(=O)c1ccccc1	0.487	-0.183	0.24	0.334	-0.469	-0.128	-0.221	-0.18	0.223	0.652
COCCOC(=O)N1C(=O)[C@@]2(c3cc(C#CC4(O)CCCCCC4)ccc31)[C@H](C(=O)NC[C@H](O)c1ccccc1)[C@H]1C(=O)O[C@H](c3ccccc3)[C@H](c3ccccc3)N1[C@@H]2c1ccc(OCCO)cc1	1.38	-1.73	0.358	0.7	0.383	-0.282	-0.638	0.14	0.394	0.598
CCCC[C@H]1OB(O)C[C@H]2C1=C(COc1ccccc1)Cn1c(=O)n(-c3ccccc3)c(=O)n12	1.03	-0.917	0.375	0.292	-0.0404	-0.186	-0.16	-0.555	0.654	-0.334
